Activity calls are given as the source filed them.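 How the source made its calls: active means high combined rank on largest and smallest cell-count-weighted shift across three tests, rank score above 45, floors 50 and 25 (some results past the limit were not filed as active); inactive means the rest.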
Experiment: activators of LNCaP cell differentiation, retest, confirmation, side scatter shift, flow cytometry (AID 1069);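 further: LNCaP human prostate cancer cells in low-serum medium with charcoal-stripped FBS; percent of cells with raised granularity gated so DMSO controls show 10%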
Conditions: 4 d, stronger effect = higher value

Compound	side scatter shift (at 100 µM)	side scatter shift (side scatter shift, at 10 µM) [%]
CN1C(=O)c2ccc(S(=O)(=O)c3ccc(C(=O)O)cc3)cc2C1=O	7.2% (inactive)	5.75
c1ccc(CSc2nnc(-c3cccs3)n2Cc2ccco2)cc1	20% (inactive)	6.7
Cc1ccc(-n2nc3cc(Cl)c(NC(=O)c4ccco4)cc3n2)cc1	20.7% (inactive)	2.8
Cc1noc(C)c1S(=O)(=O)N1CCC(C(=O)NCCN2CCC(C)CC2)CC1	12.7% (inactive)	4.95
COCCn1cc(C(=O)N2CCCC(C)C2)c2c3ccccc3n(C)c2c1=O (stereo unspecified)	22.8% (inactive)	3.2
CSc1nc2ccc(Nc3nc(N4CCOCC4)nc(N4CCOCC4)n3)cc2s1	14.6% (inactive)	5.1
Cc1oc(-c2ccccc2F)nc1CN1CCC(C(=O)NCCC2=CCCCC2)CC1	29.4% (inactive)	17.8
Cc1ccc(Cl)cc1N1CCN(C(=O)c2cc3c(=O)n(C)c4ccccc4c3n2C)CC1	12.9% (inactive)	22.5
CCN(CC)CCNC(=O)c1nn(-c2ccc(C)cc2)c(=O)c2c1c1ccccc1n2C	50% (inactive)	5.55
CC(C)n1c(=S)[nH]c2c1c(=O)[nH]c(=O)n2C	8.1% (inactive)	2.4
Cn1c(C(=O)NCCN2CCN(c3ccccc3F)CC2)cc2c(=O)n(C)c3ccccc3c21	50% (inactive)	7.7
CCOC(=O)N1CCN(C(=O)Cc2ccc(-n3c(=O)[nH]c4ccccc4c3=O)cc2)CC1	6.3% (inactive)	2.6
Cc1ccc(C)c(N2CCN(CCCNC(=O)Cn3cc4c(n3)CCC(C)C4)CC2)c1 (stereo unspecified)	20% (inactive)	25.6

Reference: PubChem BioAssay AID1069 (NMMLSC, 2008)
